# Laboratory results taken from the supplement of paper PMC8728848.
# Shown is part of a subset that was picked to be rich in the strongest signals.
# Legend:
# Experiment in all cases: glycan array binding signal (z-score within array); higher = stronger binding
# Details in all cases: glycan notation: IUPAC condensed, linker removed; mutation: H262T
# [1] = target: Fuc(a1-2)Gal(b1-3)GalNAc(a1-3)[Fuc(a1-2)]Gal(b1-4)Glc
# Method in brief: (§1)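 The binding signal is a Z-score computed within each array and averaged over linkers. Arrays of the same protein sequence at different concentrations or buffers were also averaged together. Data originate from 3228 arrays in the Consortium for Functional Glycomics database, kept only where the protein sequence was available.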
# [2] = target: Fuc(a1-2)Gal(b1-3)GlcNAc(b1-3)[Gal(b1-4)GlcNAc(b1-6)]Gal(b1-4)Glc
# Method in brief: as §1
# Fuc(a1-2)Gal(b1-4)GlcNAc = target: Fuc(a1-2)Gal(b1-4)GlcNAc
# Method in brief: as §1
# [3] = target: Fuc(a1-2)Gal(b1-4)GlcNAc(b1-6)GalNAc
# Method in brief: as §1
# [4] = target: Fuc(a1-2)Gal6S(b1-3)GlcNAc6S
# Method in brief: as §1
# Fuc(a1-2)[Gal(a1-3)]Gal = target: Fuc(a1-2)[Gal(a1-3)]Gal
# Method in brief: as §1
# [5] = target: Fuc(a1-2)[Gal(a1-3)]Gal(b1-4)GlcNAc(b1-2)Man(a1-3)[Fuc(a1-2)[Gal(a1-3)]Gal(b1-4)GlcNAc(b1-2)Man(a1-6)]Man(b1-4)GlcNAc(b1-4)GlcNAc
# Method in brief: as §1
# [6] = target: Fuc(a1-2)[Gal(a1-3)]Gal(b1-4)[Fuc(a1-3)]Glc
# Method in brief: as §1
# [7] = target: Fuc(a1-2)[GalNAc(a1-3)]Gal(b1-3)GlcNAc(b1-6)GalNAc
# Method in brief: as §1
# [8] = target: Fuc(a1-2)[GalNAc(a1-3)]Gal(b1-4)GlcNAc(b1-2)Man
# Method in brief: as §1
# [9] = target: Fuc(a1-2)[GalNAc(a1-3)]Gal(b1-4)GlcNAc(b1-6)GalNAc
# Method in brief: as §1
# [10] = target: Fuc(a1-2)[GalNAc(a1-4)]Gal(b1-4)GlcNAc
# Method in brief: as §1
# [11] = target: Fuc(a1-2)[GalNAc(b1-3)]Gal
# Method in brief: as §1
# Fuc(a1-4)GlcNAc = target: Fuc(a1-4)GlcNAc
# Method in brief: as §1
# Gal(a1-3)Gal = target: Gal(a1-3)Gal
# Method in brief: as §1
# [12] = target: Gal(a1-3)Gal(b1-3)GlcNAc(b1-6)GalNAc
# Method in brief: as §1
# [13] = target: Gal(a1-3)Gal(b1-4)GlcNAc(b1-2)Man
# Method in brief: as §1
# [14] = target: Gal(a1-3)Gal(b1-4)GlcNAc(b1-6)GalNAc
# Method in brief: as §1
# [15] = target: Gal(a1-4)Gal(b1-4)GlcNAc(b1-2)Man(a1-3)[Gal(a1-4)Gal(b1-4)GlcNAc(b1-2)Man(a1-6)]Man(b1-4)GlcNAc(b1-4)GlcNAc
# Method in brief: as §1
# [16] = target: Gal(b1-3)GlcNAc(b1-6)GalNAc
# Method in brief: as §1
# [17] = target: Gal(b1-3)[Fuc(a1-4)]GlcNAc(b1-2)Man
# Method in brief: as §1
# Gal(b1-4)Glc6S = target: Gal(b1-4)Glc6S
# Method in brief: as §1
# [18] = target: Gal(b1-4)GlcNAc(a1-6)Gal(b1-4)GlcNAc
# Method in brief: as §1
# [19] = target: Gal(b1-4)GlcNAc(b1-2)[Gal(b1-4)GlcNAc(b1-4)]Man(a1-3)[GlcNAc(b1-4)][Gal(b1-4)GlcNAc(b1-2)[Gal(b1-4)GlcNAc(b1-6)]Man(a1-6)]Man(b1-4)GlcNAc(b1-4)GlcNAc
# Method in brief: as §1
# [20] = target: Gal(b1-4)GlcNAc(b1-3)Gal(b1-4)GlcNAc(b1-3)Gal(b1-4)GlcNAc(b1-2)Man(a1-3)[Gal(b1-4)GlcNAc(b1-3)Gal(b1-4)GlcNAc(b1-3)Gal(b1-4)GlcNAc(b1-2)Man(a1-6)]Man(b1-4)GlcNAc(b1-4)GlcNAc
# Method in brief: as §1
# [21] = target: Gal(b1-4)GlcNAc(b1-3)Gal(b1-4)GlcNAc(b1-3)GalNAc
# Method in brief: as §1
# [22] = target: Gal(b1-4)GlcNAc(b1-6)Gal(b1-4)GlcNAc
# Method in brief: as §1
# [23] = target: Gal(b1-4)GlcNAc(b1-6)GalNAc
# Method in brief: as §1
# [24] = target: Gal(b1-4)GlcNAc(b1-6)[Gal(b1-4)GlcNAc(b1-3)]GalNAc
# Method in brief: as §1
# Gal3S(b1-3)GlcNAc = target: Gal3S(b1-3)GlcNAc
# Method in brief: as §1
# GalNAc(b1-3)GlcNAc = target: GalNAc(b1-3)GlcNAc
# Method in brief: as §1
# [25] = target: GlcA3S(b1-3)Gal(b1-4)GlcNAc(b1-3)Gal(b1-4)Glc
# Method in brief: as §1
# [26] = target: GlcNAc(a1-4)Gal(b1-4)GlcNAc
# Method in brief: as §1
# [27] = target: GlcNAc(b1-2)[GlcNAc(b1-6)]Man(a1-6)[GlcNAc(b1-2)Man(a1-3)]Man(b1-4)GlcNAc(b1-4)[Fuc(a1-6)]GlcNAc
# Method in brief: as §1
# GlcNAc(b1-3)Gal = target: GlcNAc(b1-3)Gal
# Method in brief: as §1
# [28] = target: GlcNAc(b1-3)Gal(b1-3)GalNAc
# Method in brief: as §1
# [29] = target: GlcNAc(b1-3)Gal(b1-4)GlcNAc(b1-3)Gal(b1-4)GlcNAc(b1-3)Gal(b1-4)GlcNAc(b1-2)[GlcNAc(b1-3)Gal(b1-4)GlcNAc(b1-3)Gal(b1-4)GlcNAc(b1-3)Gal(b1-4)GlcNAc(b1-6)]Man(a1-6)[GlcNAc(b1-3)Gal(b1-4)GlcNAc(b1-3)Gal(b1-4)GlcNAc(b1-3)Gal(b1-4)GlcNAc(b1-2)Man(a1-3)]Man(b1-4)GlcNAc(b1-4)[Fuc(a1-6)]GlcNAc
# Method in brief: as §1
# [30] = target: GlcNAc(b1-4)GlcNAc(b1-4)GlcNAc(b1-4)GlcNAc(b1-4)GlcNAc(b1-4)GlcNAc
# Method in brief: as §1
# GlcNAc(b1-6)GalNAc = target: GlcNAc(b1-6)GalNAc
# Method in brief: as §1
# Kdn(a2-3)Gal(b1-3)GalNAc = target: Kdn(a2-3)Gal(b1-3)GalNAc
# Method in brief: as §1
# Kdn(a2-3)Gal(b1-4)GlcNAc = target: Kdn(a2-3)Gal(b1-4)GlcNAc
# Method in brief: as §1
# [31] = target: Man(a1-3)[Man(a1-6)]Man(a1-6)[Man(a1-2)Man(a1-3)]Man(b1-4)GlcNAc(b1-4)GlcNAc
# Method in brief: as §1
# Man(b1-4)GlcNAc = target: Man(b1-4)GlcNAc
# Method in brief: as §1
# [32] = target: Neu5Ac(a2-3)Gal(b1-3)GalNAc
# Method in brief: as §1
# [33] = target: Neu5Ac(a2-3)Gal(b1-3)GalNAc6S
# Method in brief: as §1
# [34] = target: Neu5Ac(a2-3)Gal(b1-3)GlcNAc
# Method in brief: as §1
# [35] = target: Neu5Ac(a2-3)Gal(b1-4)GlcNAc(b1-2)Man(a1-3)[Neu5Ac(a2-3)Gal(b1-4)GlcNAc(b1-2)Man(a1-6)]Man(b1-4)GlcNAc(b1-4)GlcNAc
# Method in brief: as §1
# [36] = target: Neu5Ac(a2-3)Gal(b1-4)GlcNAc(b1-6)GalNAc
# Method in brief: as §1
# [37] = target: Neu5Ac(a2-3)Gal6S(b1-4)GlcNAc
# Method in brief: as §1
# [38] = target: Neu5Ac(a2-3)Gal6S(b1-4)[Fuc(a1-3)]GlcNAc
# Method in brief: as §1
# [39] = target: Neu5Ac(a2-3)GalNAc(b1-4)GlcNAc
# Method in brief: as §1
# [40] = target: Neu5Ac(a2-6)Gal(b1-4)GlcNAc(b1-2)Man(a1-6)[Gal(b1-4)GlcNAc(b1-2)Man(a1-3)]Man(b1-4)GlcNAc(b1-4)GlcNAc
# Method in brief: as §1
# [41] = target: Neu5Ac(a2-6)Gal(b1-4)GlcNAc(b1-3)Gal(b1-3)GlcNAc
# Method in brief: as §1
# [42] = target: Neu5Ac(a2-6)Gal(b1-4)GlcNAc(b1-3)Gal(b1-4)GlcNAc(b1-3)[Neu5Ac(a2-6)Gal(b1-4)GlcNAc(b1-3)Gal(b1-4)GlcNAc(b1-6)]GalNAc
# Method in brief: as §1
# [43] = target: Neu5Ac(a2-6)Gal(b1-4)GlcNAc(b1-3)Gal(b1-4)GlcNAc(b1-6)[Gal(b1-3)]GalNAc
# Method in brief: as §1
# [44] = target: Neu5Ac(a2-6)GalNAc(b1-4)GlcNAc6S
# Method in brief: as §1
# [45] = target: Neu5Ac(a2-6)GlcNAc(b1-4)GlcNAc(b1-4)GlcNAc
# Method in brief: as §1
# [46] = target: Neu5Ac9Ac(a2-3)Gal(b1-3)GlcNAc
# Method in brief: as §1
# [47] = target: Neu5Gc(a2-3)Gal(b1-4)GlcNAc
# Method in brief: as §1
binder,measurement,setting,value
MGL6A (Homo sapiens) (protein) MTRTYENFQYLENKVKVQGFKNGPLPLQSLLQRLCSGPCHLLLSLGLGLLLLVIICVVGFQNSKFQRDLVTLRTDFSNFTSNTVAEIQALTSQGSSLEETIASLKAEVEGFKQERQAVHSEMLLRVQQLVQDLKKLTCQVATLNNNGEEASTEGTCCPVNWVEHQDSCYWFSHSGMSWAEAEKYCQLKNAHLVVINSREEQNFVQKYLGSAYTWMGLSDPEGAWKWVDGTDYATGFQNWKPGQPDDWQGHGLGGGEDCAHFTPDGRWNDDVCQRPYHWVCEAGLGQTSQESH,glycan array binding signal (z-score),[1],-0.173
same,glycan array binding signal (z-score),[2],-0.175
same,glycan array binding signal (z-score),Fuc(a1-2)Gal(b1-4)GlcNAc,-0.174
same,glycan array binding signal (z-score),[3],7.25
same,glycan array binding signal (z-score),[4],-0.154
same,glycan array binding signal (z-score),Fuc(a1-2)[Gal(a1-3)]Gal,-0.171
same,glycan array binding signal (z-score),[5],-0.165
same,glycan array binding signal (z-score),[6],-0.177
same,glycan array binding signal (z-score),[7],5.97
same,glycan array binding signal (z-score),[8],-0.176
same,glycan array binding signal (z-score),[9],5.98
same,glycan array binding signal (z-score),[10],4.51
same,glycan array binding signal (z-score),[11],5.17
same,glycan array binding signal (z-score),Fuc(a1-4)GlcNAc,-0.173
same,glycan array binding signal (z-score),Gal(a1-3)Gal,-0.171
same,glycan array binding signal (z-score),[12],7.68
same,glycan array binding signal (z-score),[13],-0.18
same,glycan array binding signal (z-score),[14],7.07
same,glycan array binding signal (z-score),[15],-0.168
same,glycan array binding signal (z-score),[16],6.2
same,glycan array binding signal (z-score),[17],-0.169
same,glycan array binding signal (z-score),Gal(b1-4)Glc6S,-0.172
same,glycan array binding signal (z-score),[18],-0.172
same,glycan array binding signal (z-score),[19],-0.197
same,glycan array binding signal (z-score),[20],-0.169
same,glycan array binding signal (z-score),[21],-0.172
same,glycan array binding signal (z-score),[22],-0.172
same,glycan array binding signal (z-score),[23],3.65
same,glycan array binding signal (z-score),[24],-0.172
same,glycan array binding signal (z-score),Gal3S(b1-3)GlcNAc,-0.208
same,glycan array binding signal (z-score),GalNAc(b1-3)GlcNAc,0.976
same,glycan array binding signal (z-score),[25],-0.178
same,glycan array binding signal (z-score),[26],-0.173
same,glycan array binding signal (z-score),[27],-0.173
same,glycan array binding signal (z-score),GlcNAc(b1-3)Gal,-0.178
same,glycan array binding signal (z-score),[28],-0.166
same,glycan array binding signal (z-score),[29],-0.162
same,glycan array binding signal (z-score),[30],-0.175
same,glycan array binding signal (z-score),GlcNAc(b1-6)GalNAc,5.17
same,glycan array binding signal (z-score),Kdn(a2-3)Gal(b1-3)GalNAc,-0.176
same,glycan array binding signal (z-score),Kdn(a2-3)Gal(b1-4)GlcNAc,-0.161
same,glycan array binding signal (z-score),[31],-0.153
same,glycan array binding signal (z-score),Man(b1-4)GlcNAc,-0.172
same,glycan array binding signal (z-score),[32],-0.16
same,glycan array binding signal (z-score),[33],-0.171
same,glycan array binding signal (z-score),[34],-0.176
same,glycan array binding signal (z-score),[35],-0.123
same,glycan array binding signal (z-score),[36],6.48
same,glycan array binding signal (z-score),[37],-0.173
same,glycan array binding signal (z-score),[38],-0.177
same,glycan array binding signal (z-score),[39],-0.169
same,glycan array binding signal (z-score),[40],-0.172
same,glycan array binding signal (z-score),[41],-0.175
same,glycan array binding signal (z-score),[42],-0.172
same,glycan array binding signal (z-score),[43],-0.166
same,glycan array binding signal (z-score),[44],-0.176
same,glycan array binding signal (z-score),[45],-0.175
same,glycan array binding signal (z-score),[46],-0.175
same,glycan array binding signal (z-score),[47],-0.175
